This passage reports outcome results from PubChem BioAssay.

SMILES strings stand for the structures. Activity calls are given as the source filed them. No rule for the calls is given here.

For the test, the target named is Protein kinase 7 (PK7), Plasmodium falciparum 3D7 (PF3D7_0213400) (UniProt Q7YTF7). Kind of test: inhibition of Plasmodium PK7 catalytic activity – biochemical, TCAMS antimalarial set, Kinase-Glo luminescence (AID 1159587). Particulars: recombinant PfPK7, Kinase-Glo ATP depletion luminescence. Background: Kinase-Glo reads ATP consumption through a luciferase reaction.
Sequence of Protein kinase 7 (PK7), Plasmodium falciparum 3D7 (PF3D7_0213400) (Q7YTF7 1-343): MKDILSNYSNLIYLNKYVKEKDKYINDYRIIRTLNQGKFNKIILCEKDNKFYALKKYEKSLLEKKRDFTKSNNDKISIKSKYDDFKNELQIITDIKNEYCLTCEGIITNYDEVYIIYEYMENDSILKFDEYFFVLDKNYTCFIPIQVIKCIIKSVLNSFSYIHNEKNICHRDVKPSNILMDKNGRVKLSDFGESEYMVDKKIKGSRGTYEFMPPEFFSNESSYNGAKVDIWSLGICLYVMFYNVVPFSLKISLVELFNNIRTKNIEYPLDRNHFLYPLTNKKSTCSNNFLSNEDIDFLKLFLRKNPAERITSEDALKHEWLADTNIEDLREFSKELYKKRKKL
For `CCCCCCN1CCC(NCc2ccc(OCCN3CCCC3)cc2)CC1`, the outcome was inactive.
For the compound `Cc1cccc(CN2CCC(C(=O)Nc3ccc(-c4nc5ccccc5[nH]4)cc3)CC2)n1`, the outcome was inactive.
Consider `CC(C)c1ccc(N(CC(=O)N/N=C/c2ccc(C(F)(F)F)cc2)S(=O)(=O)c2ccc(C(F)(F)F)cc2)cc1`, for which the outcome was inactive.
As to `COc1ccc2nc(-c3cc(-c4ccc(NC(=O)C(C)C)cc4)cnc3N)[nH]c2c1`, the result was inactive.
In the case of `O=C(NCCCCN1CCC(c2ccc(Br)cc2)CC1)c1ccc(NC(=O)c2ccc(Cl)cc2)cc1` it was “inactive”; in that of `O=S(=O)(NCCN1CCCC1)c1cccc(-c2cccc(CNCc3ccsc3)c2)c1`, “inactive”.
As to `CCc1cn2c3c(cc(C(=O)N[C@@H](Cc4ccccc4)[C@H](O)CNC4CCOCC4)cc13)N(C)S(=O)(=O)C2`, the result was inactive.
Regarding `COc1ccc(CNCc2ccc(-c3ccc(-c4nc5ccc(C(F)(F)F)cc5[nH]4)s3)cc2)cc1`, the result was inactive.
As for `COc1ccc(-c2nc(NC(=O)Cc3ccc4c(c3)OCCO4)sc2C)cc1`, the outcome was inactive.
In the case of `COC(=O)c1ccc2nc(-c3ccc(/C=C/C(=O)NCc4ccc(Cl)c(Cl)c4)cc3)[nH]c2c1` it was “inactive”; in that of `N#Cc1cccc(Nc2nccc(NCC(O)c3cccc(C(F)(F)F)c3)n2)c1` (centres undefined), “inactive”; in that of `COc1cc(-c2nc(-c3ccccc3)c(-c3ccccc3)[nH]2)cc(OC)c1O`, “inactive”.
With `N#Cc1cc(C(=O)c2cc(Cl)ccc2O)cn(-c2cccc(C(F)(F)F)c2)c1=O`, the outcome was inactive.
The same measure for `CC(C)CC1c2[nH]c3ccccc3c2CCN1C(=O)CCc1ccccc1` (centres undefined): “inactive”; for `CCNC(C)(C)CN(Cc1ccc(-c2ccc(C(F)(F)F)cc2)cc1)C(=O)Cn1c(CCc2cccc(F)c2F)nc(=O)c2ccccc21`: “inactive”; for `Cc1cc(N[C@@H](CC(C)C)C(=O)NCCc2ccccc2)nc(Nc2ccccc2)n1`: “inactive”.
With `O=C(Nc1ccc(N2CCN(Cc3ccccc3)CC2)cc1)c1cccs1`, the outcome was inactive.
Take `CCOC(=O)c1c(C)n(-c2ccc(Cl)cc2)c2ccc(OC(=O)C=Cc3ccccc3)cc12`: the outcome was inactive.
Turning to `Cc1cccc2[nH]c(-c3ccc(-c4cccc(NC(=O)CCc5cnc[nH]5)c4)cc3)nc12`, the outcome was inactive.
Consider `Cc1ccc(-c2nc3ccc(C(=O)NC4CCN(Cc5ccccc5)CC4)cc3[nH]2)cc1`, for which the outcome was inactive.
For the compound `COc1ccc2nc(C)cc(N/N=C/C=C/c3ccccc3)c2c1`, the outcome was inactive.
On to `CC(=O)Nc1ccc(OCCCCN(Cc2ccccc2OC(F)(F)F)c2ccc(C(F)(F)F)c(C#N)c2)c(Cl)c1`, for which the outcome was inactive.
`Cc1ccc(Nc2nc(C)cc(NCc3ccc(-n4ccnc4)cc3)n2)cc1`: the outcome was inactive.
For the compound `CCc1sc(N2CCN(C)CC2)nc1C(=O)NCCc1ccc(Cl)c(Cl)c1`, the outcome was inactive.
Turning to `COc1cc2nc(C)nc(Nc3cccc(Br)c3)c2cc1OC`, the outcome was inactive.
In the case of `Oc1ccc(CCNc2nc(NCc3cccc(-c4cc(C(F)(F)F)ccc4Cl)c3)nc(N3CCNCC3)n2)cc1` it was “inactive”.
The same measure for `CC1(C)N=C(N)N=C(N)N1OCOc1ccc(Cl)cc1`: “inactive”; for `O=C(/C=C/c1ccc(Cl)c(Cl)c1)NCCCCCN1CCCN(C(=O)Nc2ccc(C(F)(F)F)cc2)CC1`: “inactive”.
For the compound `N#Cc1cccc(NC(=O)Nc2ccc3c(c2)CN(Cc2c[nH]c4ncccc24)C3)c1`, the result was inactive.
`COC(=O)CNC(c1ccccc1)c1cc(Br)ccc1NC(=O)c1ccccc1Br` (centres undefined): the result was inactive.
Take `Nc1nc(N)c2c(ccc3c2ccn3CCCC2CCCNC2)n1` (centres undefined): the outcome was inactive.
`COc1ccc(C(=O)Nc2ccc(-c3ccc([N+](=O)[O-])cc3)cc2)cc1CCCN(C)C`: the result was inactive.
Take `Cn1c(-c2ccccc2)cc2c3c(N)nc(N)nc3ccc21`: the outcome was inactive.
As for `Fc1cccc(CNc2ncc(-c3ccsc3)c(-c3nccs3)n2)c1`, the outcome was inactive.
Take `c1ccc(Oc2ccc(Nc3ccnc4cc(-c5cccc(CNCCN6CCOCC6)c5)ccc34)cc2)cc1`: the result was inactive.
Take `CCOc1ccc(C(C)NC(=O)c2cc(Cl)ccc2OC)cc1OCC` (centres undefined): the outcome was inactive.
In the case of `CN1CCCC(CN2CCN(Cc3ccc(-c4ccc(-c5nc6ccccc6[nH]5)s4)cc3)CC2)C1` (centres undefined) it was “inactive”; in that of `N#Cc1ccc(N(CCOc2ccc(Cl)cc2)Cc2ccccc2C(F)(F)F)cc1C(F)(F)F`, “inactive”; in that of `Cc1cc(NC2CCCC2)nc(Nc2ccccc2F)n1`, “inactive”.
